Experiment [1] is described as follows: qHTS assay to identify aromatase inhibitors - cell viability counter screen (AID 743084).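 Also: cells stimulated with testosterone during compound exposure; nearly all actives have a fitted effect of over 55% in size.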 Also: potency is read from the fitted curve at half-maximal effect.
In experiment [2] the target is Aryl hydrocarbon receptor (Homo sapiens) (UniProt P35869). Put plainly: qHTS assay to identify small molecule that activate the aryl hydrocarbon receptor (AhR) signaling pathway (AID 743085). Also: nearly all actives have a fitted effect of over 15% in size. Also: potency is read from the fitted curve at half-maximal effect.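 As to activation: HG2L7.5c1 human HepG2 liver cells with stably integrated DRE-driven firefly reporter; series mostly up to about 70 µM.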 Put shortly: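 Reporter assay in engineered HepG2 line HG2L7.5c1, whose plasmid carries twenty dioxin responsive elements upstream of firefly luciferase. Treatment lasted 24 h at 37C; ONE-Glo luminescence gauged induction.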
Aryl hydrocarbon receptor (Homo sapiens), sequence (P35869 whole entry, looked up): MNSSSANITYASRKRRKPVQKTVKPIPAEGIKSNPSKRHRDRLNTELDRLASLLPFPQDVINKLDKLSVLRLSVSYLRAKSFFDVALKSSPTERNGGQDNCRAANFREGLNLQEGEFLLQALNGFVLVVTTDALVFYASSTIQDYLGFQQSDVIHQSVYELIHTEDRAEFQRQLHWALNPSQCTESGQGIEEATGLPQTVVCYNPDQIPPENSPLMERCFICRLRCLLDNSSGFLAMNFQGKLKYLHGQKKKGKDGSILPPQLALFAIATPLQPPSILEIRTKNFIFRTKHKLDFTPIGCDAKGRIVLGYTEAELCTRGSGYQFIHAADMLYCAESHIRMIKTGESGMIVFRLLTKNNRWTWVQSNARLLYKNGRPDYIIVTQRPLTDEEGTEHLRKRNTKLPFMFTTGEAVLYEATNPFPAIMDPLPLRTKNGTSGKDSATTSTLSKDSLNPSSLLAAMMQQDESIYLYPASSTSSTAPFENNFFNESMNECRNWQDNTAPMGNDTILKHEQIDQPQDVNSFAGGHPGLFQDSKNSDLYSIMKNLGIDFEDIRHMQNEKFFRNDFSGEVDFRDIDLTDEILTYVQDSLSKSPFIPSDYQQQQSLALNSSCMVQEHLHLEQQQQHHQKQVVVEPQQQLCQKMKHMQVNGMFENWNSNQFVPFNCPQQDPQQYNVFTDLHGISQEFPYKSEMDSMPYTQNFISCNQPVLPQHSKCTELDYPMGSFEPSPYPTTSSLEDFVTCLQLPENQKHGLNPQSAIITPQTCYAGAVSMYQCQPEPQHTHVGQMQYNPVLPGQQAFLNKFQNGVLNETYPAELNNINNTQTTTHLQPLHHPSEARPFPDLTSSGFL

A short description of experiment [3]: qHTS assay to identify small molecule that activate the aryl hydrocarbon receptor (AhR) signaling pathway - cell viability counter screen (AID 743086). Also: nearly all actives have a fitted effect of over 45% in size. Also: potency is read from the fitted curve at half-maximal effect. Put shortly: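 HepG2-AhR-luc (HG2L7.5c1) cells, 4000/well, treated 24 h at 37 C with compound; viability measured as CellTiter-Fluor fluorescence after 30 min in the same wells as the luciferase read.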
Background: qHTS replaces the single test concentration by a dilution series.

The nature of experiment [4]: qHTS assay to identify small molecule antagonists of the peroxisome proliferator-activated receptor gamma (PPARg) signaling pathway - cell viability counter screen (AID 743194). Also: nearly all actives have a fitted effect of over 55% in size. Also: potency is read from the fitted curve at half-maximal effect. Put shortly:
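Cytotoxicity counter screen in PPARg-bla HEK293H cells, same wells as reporter assay. Compounds plus 50 nM rosiglitazone (final) for 17 h at 37 C, then viability read by CellTiter-Glo luminescence.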

Experiment [5] can be described thus: qHTS assay for small molecule agonists of the antioxidant response element (ARE) signaling pathway - cell viability counter screen (AID 743203; calls by dose curve; also: nearly all actives have a fitted effect of over 55% in size; also: potency is read from the fitted curve at half-maximal effect). The essentials: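 ATP content via CellTiter-Glo luminescence served as the viability measure. Cells: ARE-bla HepG2, 2,000 per well. Exposure: 16 hrs, 37C/5% CO2.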
Experiment [6] is described as follows: qHTS assay for small molecule activators of the heat shock response signaling pathway - cell viability counter screen (AID 743209). Also: nearly all actives have a fitted effect of over 50% in size. Also: potency is read from the fitted curve at half-maximal effect. Put shortly: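 Compounds dissolved in DMSO were added to overnight-plated HSE-bla HeLa cells and left 5 h at 37 C. Cell viability was quantified by luminescence using CellTiter-Glo.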
Experiment [7] can be described thus: qHTS assay for small molecule activators of the heat shock response signaling pathway (AID 743210; active = well fitted activation curve with a large enough effect in the signal ratio in the repeat runs, with a control signal flat, not every such curve was filed as active; the % refers to the signal ratio;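 also: HeLa cells with beta-lactamase reporter driven by heat shock elements; series mostly up to about 63 µM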). Put shortly:
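Following overnight attachment, HSE-bla HeLa cells received test compounds for 5 h at 37 C; beta-lactamase activity was then detected via FRET substrate fluorescence.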

In experiment [8] the target is Peroxisome proliferator-activated receptor gamma (Homo sapiens) (UniProt P37231). Put plainly: qHTS assay to identify small molecule agonists of the peroxisome proliferator-activated receptor gamma (PPARg) signaling pathway (AID 743094; active = well fitted activation curve with a large enough effect in the signal ratio in the repeat runs, not every such curve was filed as active; the % refers to the signal ratio). The essentials: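 Agonism was assessed in a beta-lactamase reporter system, HEK293H cells with a stably integrated UAS-bla construct under PPARg control; the 17 h treatment at 37C preceded a 1 h room-temperature FRET substrate read.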
Peroxisome proliferator-activated receptor gamma (Homo sapiens), sequence (P37231 whole entry, looked up): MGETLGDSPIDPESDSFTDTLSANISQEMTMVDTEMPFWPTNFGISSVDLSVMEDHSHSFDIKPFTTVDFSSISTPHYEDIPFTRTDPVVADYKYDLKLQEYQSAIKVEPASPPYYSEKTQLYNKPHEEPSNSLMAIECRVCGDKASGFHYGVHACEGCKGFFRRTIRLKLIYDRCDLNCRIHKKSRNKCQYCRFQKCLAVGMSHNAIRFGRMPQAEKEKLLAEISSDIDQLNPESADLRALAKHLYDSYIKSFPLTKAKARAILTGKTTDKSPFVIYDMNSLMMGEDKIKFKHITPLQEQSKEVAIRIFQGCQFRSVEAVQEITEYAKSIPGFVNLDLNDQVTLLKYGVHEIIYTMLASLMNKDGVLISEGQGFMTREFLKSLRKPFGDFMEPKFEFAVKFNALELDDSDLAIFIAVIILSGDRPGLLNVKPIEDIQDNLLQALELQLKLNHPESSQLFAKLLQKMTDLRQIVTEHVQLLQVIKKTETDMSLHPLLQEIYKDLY

Experiment [9] has the same target. Description: qHTS assay to identify small molecule antagonists of the peroxisome proliferator-activated receptor gamma (PPARg) signaling pathway (AID 743191; calls by dose curve; also: series mostly up to about 63 µM; nearly all actives have a fitted effect of over 30% in size). The essentials:
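GeneBLAzer PPARg UAS-bla HEK293H cells, 5 h post-plating, exposed to compounds 17 h at 37C. LiveBLAzer B/G FRET substrate added for 1 h at room temperature; beta-lactamase reporter read by fluorescence intensity.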

The nature of experiment [10]: qHTS assay for small molecule agonists of the antioxidant response element (ARE) signaling pathway (AID 743202; active = well fitted activation curve with a large enough effect in the signal ratio in the repeat runs, not every such curve was filed as active; the % refers to the signal ratio; also: potency is read from the fitted curve at half-maximal effect). Put shortly: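 HepG2 ARE-bla cells; 16 h treatment at 37 C; FRET-based beta-lactamase fluorescence read after 2 h substrate incubation at room temperature.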

Records with an inconclusive call do not appear. The source made the active and inactive calls. Unless noted, calls follow the shape of the dose curve; as a rule, active = well fitted curve in the direction sought with a large enough effect in the repeat runs; inconclusive = weak or mixed curves; inactive = no such curve, though single readings can be large; an effect the other way counts as inactive or inconclusive.

Turning to `O=C1c2cccc(O)c2C(=O)c2c(O)cc(CO)cc21`, the Potency entry in experiment [1], in experiment [2], in experiment [3], in experiment [4], in experiment [5] and in experiment [6] was “inactive” throughout. Also, the compound was called inactive in experiment [7].

Take `CC[C@H](C)[C@H](N)C(=O)O`: the Potency result in experiment [1], in [3], in [8], in experiment [9], in experiment [4] and in experiment [10] was “inactive” in each case. Further, the compound was called inactive in [7].

With `N#Cc1cc2ccccc2c2ccccc12`, the Potency entry in experiment [1], in experiment [3], in experiment [8], in experiment [9], in [5] and in experiment [6] was “inactive” throughout. In [7], the result was inactive.

As to `N#CCCNCCC#N`, the Potency result in experiment [1], in experiment [3], in experiment [8], in experiment [9], in experiment [10] and in [5] was “inactive” each time. Further, the Potency entry in experiment [6] was “inactive”. For the same compound, the compound was called inactive in experiment [7].

On to `CCc1nn(C2CCCCC2)c2cc(C3(C#N)CCC(C(=O)O)CC3)ccc12` (stereo not drawn), for which the Potency is 54.5 µM (active) in [1], 24.3 µM (active) in experiment [3] and 27.3 µM (active) in [10]. The Potency entry in experiment [2], in experiment [5] and in experiment [6] was “inactive” each time. Besides, the outcome in [7] was inactive.

For the compound `COC(=O)CSc1cc(N=c2sc(=O)n3n2CCCC3)c(F)cc1Cl`, the Potency entry in experiment [1], in [3], in experiment [8], in experiment [9], in [4] and in experiment [5] was “inactive” each time. In addition, the Potency result in [6] is “inactive”. In addition, the compound was classed as inactive in experiment [7].

As for `O=C(Cl)c1ccc([N+](=O)[O-])cc1`, the Potency result in experiment [1], in experiment [3], in [8], in [9], in experiment [4] and in experiment [10] was “inactive” throughout. Also, the Potency entry in [5] and in experiment [6] was “inactive” each time. The result in [7] was inactive.

With `Cc1cccc(OCCOc2cccc(C)c2)c1`, the Potency entry in [1], in [3], in experiment [8], in experiment [9], in [4] and in [10] was “inactive” throughout. Moreover, the Potency entry in experiment [5] and in experiment [6] was “inactive” in each case. Moreover, the compound was called inactive in experiment [7].

On to `Oc1ccc(O)c2c(O)cccc12`, for which the Potency result in experiment [1], in experiment [3], in [4], in [5] and in [6] was “inactive” each time. The Potency in experiment [2] is 12.1 µM (active).

Regarding `CN(C)C/C=C(/c1ccc(Br)cc1)c1cccnc1`, the Potency entry in [1], in [2], in experiment [8], in experiment [4], in experiment [10] and in [5] was “inactive” each time. In addition, the Potency result in experiment [6] is “inactive”.

As to `CCCc1ccccc1`, the Potency result in experiment [1], in [3], in [9], in experiment [4], in experiment [5] and in [6] was “inactive” each time. Moreover, the compound was called inactive in experiment [7].

In the case of `CC(C(=O)O)c1ccc(C(=O)c2ccccc2)s1` (stereo not drawn), the Potency result in experiment [1], in [3], in [9], in experiment [4], in experiment [10] and in experiment [5] was “inactive” throughout. Further, the Potency result in experiment [6] is “inactive”. Besides, the compound was called inactive in [7].

For the compound `CN1CCC[C@@H]1c1cccnc1`, the Potency entry in experiment [1], in experiment [3], in experiment [8], in [10], in experiment [5] and in [6] was “inactive” in each case.

On to `C[C@@H](C1=C(CCN(C)C)Cc2ccccc21)c1ccccn1`, for which the Potency result in experiment [1], in [3], in experiment [4], in [5] and in [6] was “inactive” each time. Further, in [7], the compound was called inactive.

On to `CCC(=O)OC(C)(C)C1CC=C(C)CC1` (stereo not drawn), for which the Potency entry in experiment [1], in experiment [3], in experiment [8], in experiment [4] and in [6] was “inactive” in each case. Further, in [7], the compound was classed as inactive.

Turning to `CCCCOc1cc(C(=O)OCCN(CC)CC)ccc1N`, the Potency entry in [1], in experiment [3], in [8], in experiment [4] and in experiment [5] was “inactive” each time. Moreover, the outcome in [7] was inactive.

For `Oc1ccc2c(c1)OCO2`, the Potency result in [1], in experiment [3], in [8], in experiment [4], in [10] and in experiment [5] was “inactive” in each case. Further, the Potency entry in experiment [6] was “inactive”. Moreover, the compound was classed as inactive in [7].

As to `N#Cc1c(F)cccc1F`, the Potency entry in [1], in experiment [3], in experiment [8], in [4], in experiment [10] and in experiment [5] was “inactive” each time. Moreover, the Potency entry in experiment [6] is “inactive”. In [7], the compound was called inactive.

As to `O=C(c1ccc(O)cc1)c1ccc(O)cc1`, the Potency result in experiment [1], in experiment [3], in experiment [8], in experiment [4], in experiment [10] and in [6] was “inactive” each time. In experiment [7], the compound was classed as inactive.

As to `O=C(NS(=O)(=O)/C=C/c1cccs1)c1ccc(F)cc1Br`, the Potency result in [1], in experiment [3], in experiment [9], in experiment [4], in experiment [5] and in experiment [6] was “inactive” each time. The compound was called inactive in experiment [7].

Turning to `CCOC(=O)C1=NN(c2ccccc2)C(=O)C1`, the Potency entry in experiment [1], in [3], in experiment [9], in experiment [4], in experiment [10] and in experiment [6] was “inactive” throughout. In [7], the call was inactive.

For the compound `ClC(Cl)(Cl)c1ccc(C(Cl)(Cl)Cl)cc1`, the Potency result in experiment [1], in experiment [3], in experiment [8], in experiment [10], in experiment [5] and in [6] was “inactive” throughout. In experiment [7], the outcome was inactive.

Regarding `CC(C)(C)c1ccc(OCC2CO2)cc1` (stereo not drawn), the Potency result in [1], in experiment [3], in experiment [4], in [10] and in experiment [6] was “inactive” throughout.

As for `CC1(C)[C@H]2CC[C@]1(C)[C@H](O)C2`, the Potency entry in [1], in experiment [3], in experiment [4], in [10], in experiment [5] and in [6] was “inactive” in each case. Further, the result in experiment [7] was inactive.

For the compound `NC(N)=NN=C(/C=C/c1ccc([N+](=O)[O-])o1)/C=C/c1ccc([N+](=O)[O-])o1`, the Potency in experiment [1] was 5.31 µM (active); in experiment [3], 7.5 µM (active); in [4], 2.11 µM (active); in [5], 5.96 µM (active); in experiment [6] it was 5.31 µM (active).

Regarding `CCCCCCCC/C=C\CCCCCCCC(N)=O`, the Potency result in experiment [1], in experiment [3], in [8], in [4], in [10] and in [5] was “inactive” throughout. In addition, in [6], the Potency result is “inactive”. Also, the call in experiment [7] was inactive.

For the origin of these results see PubChem BioAssay (Tox21).
